The source of these data is PubChem BioAssay (EPA / NIEHS).

Molecules are shown by their SMILES. The source made the active and inactive calls. How the source made its calls: active means hit-call score of the fitted dose curve at least 0.9, where 1 is the maximum; inactive means score below 0.9.

Assay [1] is described as follows: APR_HepG2_CellCycleArrest_24hr: Apredica 24-hour HepG2 Assay for Cell Cycle Arrest (AID 2282905).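 Further: cell cycle arrest scored as ratio of 2N to 4N nuclear DNA content.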 The conditions noted are these: imaging, actives raise or lower the signal. The essentials:
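After 24 h exposure at 0.39–200 uM in 0.5% DMSO, fixed cells received Hoechst 33342 staining. Imaging quantified per-nucleus DNA content; gain or loss fitted against DMSO controls.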

The nature of assay [2]: APR_HepG2_NuclearSize_24hr: Apredica 24-hour HepG2 Assay for Nuclear Size (AID 2282907). The conditions noted are these: high-content imaging, actives raise or lower the signal. The essentials: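 Nuclear size from Hoechst 33342-stained, formaldehyde-fixed HepG2 nuclei imaged by high-content microscopy, after 24 h dosing at ten concentrations from 0.39 to 200 uM in 0.5% DMSO; gain or loss relative to DMSO baseline.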

Assay [3] is described as follows: APR_HepG2_CellLoss_24hr: Apredica 24-hour HepG2 Assay for Cell Loss (AID 2282908).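 On AC50: fit in both directions so a hit may be cell loss or gain.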 The conditions noted are these: high-content imaging. The gist of the method: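 Nuclei stained with Hoechst 33342 after formaldehyde fixation (3.7%) were imaged at 20x to count cells. Exposure lasted 24 hr, at ten concentrations from 0.39 to 200 uM in duplicate, with 0.5% v/v DMSO. Fit bidirectional, relative to DMSO.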

Assay [4] can be described thus: APR_HepG2_MicrotubuleCSK_24hr: Apredica 24-hour HepG2 Assay for Microtubule CSK Stabilty (AID 2282909). Particulars: HepG2 microtubule cytoskeleton imaging, actives raise or lower the signal. The gist of the method: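 Fixed HepG2 cells were stained for alpha-tubulin and imaged after 24 hr exposure to ten concentrations spanning 0.39–200 uM in 0.5% DMSO. Signal change was fitted in both directions relative to DMSO; taxol was the positive control.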

Assay [5] can be described thus: APR_HepG2_MitoticArrest_24hr: Apredica 24-hour HepG2 Assay for Mitotic Arrest (AID 2282910). The conditions noted are these: high-content imaging, actives raise or lower the signal. The gist of the method:
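Treatment lasted 24 hr in the human HepG2 line at 0.39–200 uM, solvent held at 0.5% DMSO. Fixed cells were stained with Hoechst 33342 and anti-phospho-histone H3, imaged at 20x, and analysed by gain- or loss-of-signal fitting against DMSO.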

Assay [6] can be described thus: APR_HepG2_MitoMembPot_24hr: Apredica 24-hour HepG2 Assay for Mitochondrial Membrane Potential (AID 2282911). The conditions noted are these: imaging, actives raise or lower the signal. The gist of the method: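 HepG2 human liver cells were exposed 24 hr to compounds at 0.39–200 uM (final DMSO 0.5% v/v) in duplicate. MitoTracker Red CMXRos (250 nM, 30 min) was loaded before formaldehyde fixation; fluorescence was imaged by ArrayScan HCS and fitted bidirectionally versus DMSO.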

Assay [7] can be described thus: APR_HepG2_MitoMass_24hr: Apredica 24-hour HepG2 Assay for Mitochondrial Mass (AID 2282912). The conditions noted are these: high-content imaging, actives raise or lower the signal. The gist of the method: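 Endpoint is MitoTracker Red CMXRos (250 nM, 30 min, pre-fixation) intensity from 20x high-content imaging, nuclei located by Hoechst. Human HepG2 cells received ten concentrations from 0.39 to 200 uM in 0.5% DMSO for 24 hr, duplicate wells. Bidirectional fit relative to DMSO.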

A short description of assay [8]: APR_HepG2_p53Act_24hr: Apredica 24-hour HepG2 Assay for p53 Activation (AID 2282913).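 Further: p53 protein immunofluorescence averaged per cell in HepG2 with Hoechst nuclei.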 Particulars: high-content imaging, actives raise or lower the signal. The essentials:
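HepG2 cells exposed 24 hr to compounds at 0.39–200 uM (10 concentrations, duplicate), final DMSO 0.5% v/v. After formaldehyde fixation and Triton permeabilization, p53 was immunolabeled (sheep anti-p53, Cy5 secondary) with Hoechst 33342 nuclear counterstain, then imaged by high-content fluorescence microscopy.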

Assay [9] in a line: APR_HepG2_CellCycleArrest_72hr: Apredica 72-hour HepG2 Assay for Cell Cycle Arrest (AID 2282914). Particulars: high-content imaging, actives raise or lower the signal. The gist of the method:
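HepG2 cells were exposed to compounds at 0.39–200 uM (0.5% v/v DMSO final, duplicates) for 72 hr, fixed in 3.7% formaldehyde, permeabilized and stained with Hoechst 33342. Nuclear DNA content was quantified by high-content imaging; gain or loss of signal was fitted bidirectionally against DMSO.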

A short description of assay [10]: APR_HepG2_CellLoss_72hr: Apredica 72-hour HepG2 Assay for Cell Loss (AID 2282915). Particulars: high-content imaging. The gist of the method: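 HepG2 cells were exposed for 72 hr to compounds at 0.39–200 uM (ten concentrations, duplicate) in 0.5% v/v final DMSO. Nuclei were stained with Hoechst 33342 after 3.7% formaldehyde fixation, imaged at 20x, and counted; fits bidirectional versus DMSO.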

A short description of assay [11]: APR_HepG2_P-H2AX_72hr: Apredica 72-hour HepG2 Assay for H2AX Phosphorylation (AID 2282916).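 Further: phospho-histone H2A.x immunostain intensity per cell marking DNA damage.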 The conditions noted are these: imaging, actives raise or lower the signal. The gist of the method:
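Phospho-histone H2A.x immunofluorescence, multiplexed with Hoechst and c-Jun, quantified by high-content imaging. Compounds applied to HepG2 for 72 h across ten concentrations (0.39–200 uM, 0.5% DMSO), in duplicate; DMSO baseline.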

A short description of assay [12]: APR_HepG2_MitoMembPot_72hr: Apredica 72-hour HepG2 Assay for Mitochondrial Membrane Potential (AID 2282917). Particulars: imaging, actives raise or lower the signal. The gist of the method: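 HepG2 cells exposed 72 h to compounds at 0.39–200 uM (0.5% v/v DMSO, duplicates); MitoTracker Red CMXRos 250 nM loaded 30 min before 3.7% formaldehyde fixation, imaged by HCS fluorescence. Bidirectional fit versus DMSO.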

Assay [13] can be described thus: APR_HepG2_MitoticArrest_72hr: Apredica 72-hour HepG2 Assay for Mitotic Arrest (AID 2282918). The conditions noted are these: high-content imaging, actives raise or lower the signal. The essentials: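 HepG2 cells were exposed for 72 hr to compound at 0.39–200 uM (10 concentrations, duplicate) in 0.5% v/v DMSO, fixed in 3.7% formaldehyde, immunostained for phospho-histone H3 with Hoechst 33342 and imaged by high-content fluorescence; bidirectional fits versus DMSO.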

The nature of assay [14]: APR_HepG2_P-H2AX_24hr: Apredica 24-hour HepG2 Assay for H2AX Phosphorylation (AID 2282920). The conditions noted are these: high-content imaging, actives raise or lower the signal. The essentials: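 HepG2 human liver cells were exposed for 24 hr to compounds at 0.39–200 uM in duplicate, with 0.5% v/v DMSO final. Fixed cells were immunostained for phospho-histone H2A.x plus Hoechst 33342, imaged by HCS fluorescence, and fitted bidirectionally against DMSO.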

The nature of assay [15]: APR_HepG2_StressKinase_72hr: Apredica 72-hour HepG2 Assay for Stress Kinase (AID 2282921). Particulars: HepG2 stress kinase (phospho-c-Jun) imaging, actives raise or lower the signal. The gist of the method: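 Stress kinase signal is phospho-c-Jun immunofluorescence (1:500 primary, Cy3 secondary) in fixed, permeabilized human HepG2 cells imaged at 20x. Exposure lasted 72 hr over ten concentrations from 0.39 to 200 uM, 0.5% DMSO, in duplicate. Bidirectional fit versus DMSO.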

A short description of assay [16]: APR_HepG2_StressKinase_24hr: Apredica 24-hour HepG2 Assay for Stress Kinase (AID 2282922). The conditions noted are these: HepG2 stress kinase (phospho-c-Jun) imaging, actives raise or lower the signal. The gist of the method: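 After 24 hr compound treatment (up to 200 uM, final DMSO 0.5% v/v), HepG2 cells are fixed and multiplex-labeled; phospho-c-Jun intensity is captured by high-content fluorescence imaging and analyzed relative to DMSO.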

Assay [17] is described as follows: APR_HepG2_p53Act_72hr: Apredica 72-hour HepG2 Assay for p53 Activation (AID 2282923).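 Further: average cellular p53 protein immunofluorescence intensity in HepG2 cells.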 Particulars: high-content imaging, actives raise or lower the signal. The essentials:
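After 72 h with compound (ten points, 0.39 to 200 uM, final DMSO 0.5% v/v), fixed HepG2 cells were labelled with sheep anti-p53 and Hoechst 33342 and imaged; gain or loss versus DMSO scored.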

Assay [18] is described as follows: APR_HepG2_MitoMass_72hr: Apredica 72-hour HepG2 Assay for Mitochondrial Mass (AID 2282924).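 Further: MitoTracker Red CMXRos stain intensity per cell imaged as mitochondrial mass.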 The conditions noted are these: high-content imaging, actives raise or lower the signal. The essentials:
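Steps: treat HepG2 72 hr (0.39–200 uM, duplicate wells); load MitoTracker Red CMXRos, 250 nM, 30 min; fix with 3.7% formaldehyde, permeabilise with 0.5% Triton X-100; capture images, nuclei via Hoechst 33342; fit bidirectionally against DMSO.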

The nature of assay [19]: APR_HepG2_NuclearSize_72hr: Apredica 72-hour HepG2 Assay for Nuclear Size (AID 2282925). The conditions noted are these: high-content imaging, actives raise or lower the signal. The gist of the method: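 Compounds (0.39–200 uM, final DMSO 0.5%) were applied to HepG2 for 72 hr. Cells were then formaldehyde-fixed, permeabilized and labelled with Hoechst 33342. Nuclear diameter was quantified from six images per well.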

Assay [20] is described as follows: APR_HepG2_MicrotubuleCSK_72hr: Apredica 72-hour HepG2 Assay for Microtubule CSK Stabilty (AID 2282919). Particulars: HepG2 microtubule cytoskeleton, high-content imaging, actives raise or lower the signal. The essentials: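 Ten-point dosing (0.39–200 uM, 0.5% DMSO) of HepG2 for 72 hr, with taxol as the cytoskeletal positive control. The cells were formaldehyde-fixed and then stained with alpha-tubulin/Cy5 and Hoechst. Imaging at 20x used a −2 um Z offset for tubulin.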

Consider `CCCCCCCCn1sccc1=O`, for which the AC50 (as a rule, the concentration giving half of the maximal activity seen) in [1] was 6.2 µM (active); in [2], 10.7 µM (active); in [3] it was 16.1 µM (active); in assay [4] it was 79.4 µM (active); in assay [5], 7.54 µM (active); in assay [6], 53.4 µM (active). Further, the AC50 is 3.62 µM (active) in [8]; 5.76 µM (active) in assay [10]; 4.92 µM (active) in [11]; 96.1 µM (active) in assay [12]; 3.77 µM (active) in assay [13]; 6.1 µM (active) in assay [14]. Moreover, the AC50 in assay [15] was 5.97 µM (active); in assay [16], 3.47 µM (active); in [17] it was 3.54 µM (active); in assay [18], 3.51 µM (active). In addition, the compound was called inactive in [7], in assay [9] and in assay [19].
In the case of `CC(O)CCO` (stereo unspecified), the outcome in [1], in assay [2], in assay [3], in assay [4], in [5] and in [6] was inactive. Also, the result in [7], in [9], in assay [10], in assay [11], in assay [12] and in assay [13] was inactive. For the same compound, the compound was classed as inactive in assay [20], in assay [14], in assay [15], in assay [16], in assay [17] and in assay [18].
In the case of `O=C(O)C1C2CCC(O2)C1C(=O)O` (stereo unspecified), the outcome in [1], in assay [2], in [3], in [4], in assay [6] and in assay [9] was inactive. Besides, the compound was called inactive in assay [12], in assay [20], in assay [15] and in assay [16]. For the same compound, the AC50 in assay [5] is 26.6 µM (active); in [7], 41.4 µM (active); in [8], 24.4 µM (active); in assay [10], 21.5 µM (active); in assay [11] it was 22.2 µM (active); in assay [13], 19.6 µM (active). Also, the AC50 was 29.4 µM (active) in assay [14], 21.2 µM (active) in assay [17], 50.2 µM (active) in [18] and 36 µM (active) in assay [19].
`Nc1ccc(Cc2ccc(N)cc2)cc1`: the call in assay [1], in assay [2], in assay [3], in [4], in assay [5] and in [6] was inactive. In addition, the compound was classed as inactive in assay [7], in assay [9], in assay [10], in assay [11], in assay [12] and in assay [13]. The compound was classed as inactive in assay [20], in assay [14], in assay [15], in [16], in assay [17] and in assay [18]. Also, the outcome in [19] was inactive.
For the compound `CCN(CC)CCO`, the outcome in [1], in [2], in [3], in [4], in assay [5] and in [6] was inactive. Besides, the compound was called inactive in assay [7], in assay [8], in assay [9], in [10], in [11] and in assay [12]. Moreover, the compound was called inactive in [13], in assay [20], in assay [14], in assay [15], in assay [16] and in [17]. Further, the result in [18] was inactive.
Take `CCCCC(CC)COC(=O)c1ccc(C(=O)OCC(CC)CCCC)c(C(=O)OCC(CC)CCCC)c1` (stereo unspecified): the outcome in [1], in assay [2], in [3], in assay [4], in [5] and in assay [6] was inactive. Further, the call in assay [7], in assay [9], in assay [10], in assay [11], in assay [12] and in [13] was inactive. The outcome in assay [20], in assay [14], in assay [15], in assay [16], in assay [17] and in [18] was inactive.
Regarding `CC(C)(C)OOC(=O)c1ccccc1`, the compound was called inactive in assay [1], in assay [20] and in [16]. Besides, the AC50 in assay [2] was 38.6 µM (active); in [3], 33.3 µM (active); in assay [4] it was 48.2 µM (active); in [5], 20.5 µM (active); in assay [6], 33.8 µM (active); in [7], 34.1 µM (active). For the same compound, the AC50 was 21.8 µM (active) in assay [9]; 26.6 µM (active) in [10]; 35.1 µM (active) in assay [11]; 20.1 µM (active) in [12]; 23.1 µM (active) in assay [13]; 16.4 µM (active) in [14]. Moreover, the AC50 in assay [15] was 50 µM (active); in assay [17], 21.5 µM (active); in assay [18], 54 µM (active).
